# Data as given in the supplement of paper PMC13380429.
# What was measured:
# [1] = system: Vero E6 infected with SARS-CoV-2; experiment: morphology score (similarity to uninfected cells); higher = more like uninfected cells; conditions: 24 h
# [2] = system: Vero E6 infected with SARS-CoV-2; experiment: SARS-CoV-2 infection rate relative to infected DMSO; higher = more infection, active = 60 or less; conditions: 24 h
SMILES,morphology score [1],SARS-CoV-2 infection rate [2]
c1ccc2c(c1)[I+]c1ccccc1-2 [diphenyleneiodonium] (0.833333 µM),0.143,108% (inactive)
CN(C)C/C=C(/c1ccc(Br)cc1)c1cccnc1 [zimelidine] (10 µM),0.166,97% (inactive)
CC(=O)OCC(=O)[C@@]12OC3(CCCC3)O[C@@H]1C[C@H]1[C@@H]3CCC4=CC(=O)C=C[C@]4(C)[C@@]3(F)[C@@H](O)C[C@@]12C [amcinonide] (10 µM),0.114,110% (inactive)
CC(C)Oc1ccc(Cc2ccc(NC3=NCCN3)cc2)cc1 (10 µM),0.0823,100% (inactive)
NC(=O)C[C@H](N)C(=O)O [L-asparagine] (10 µM),0.14,94% (inactive)
O=C1NC(=O)/C(=C/c2ccc(-c3ccc(F)cc3O)o2)S1 (10 µM),0.146,108% (inactive)
NNC(=O)c1ccncc1 [isoniazid] (10 µM),-0.115,111% (inactive)
Cc1ccc(-c2ncc[nH]2)cc1NC(=O)c1ccc(OCc2ccccn2)cc1 (10 µM),0.0587,97% (inactive)
CC(=O)O[C@]1(C(C)=O)CC[C@H]2[C@@H]3C=C(Cl)C4=CC(=O)CC[C@]4(C)[C@H]3CC[C@@]21C [chlormadinone-acetate] (10 µM),0.106,106% (inactive)
Cc1cc(C)c(N(Cc2ccccc2)S(=O)(=O)c2ccc(OCCNC(=O)c3cc4ccccc4o3)cc2)c(C(=O)NO)c1 (0.833333 µM),-0.0297,96% (inactive)
COCC(=O)Nc1c(I)c(C(=O)NCC(O)CO)c(I)c(C(=O)N(C)CC(O)CO)c1I (stereo not drawn) [iopromide] (10 µM),-0.11,106% (inactive)
CCCN(CC1CC1)c1nc(C)nc(Nc2c(Cl)cc(Cl)cc2Cl)c1Cl (10 µM),0.143,102% (inactive)
C[C@]12CC[C@@H]3c4ccc(O)cc4CC[C@H]3[C@@H]1CC[C@@H]2O [estradiol] (10 µM),-0.0909,116% (inactive)
OC[C@H]1O[C@H](O[C@H]2[C@H](O)[C@@H](O)[C@H](O)O[C@@H]2CO)[C@H](O)[C@@H](O)[C@@H]1O [D-(+)-maltose] (10 µM),0.129,86% (inactive)
CC(C)(C)C[C@@H]1N[C@@H](C(=O)N[C@H]2CC[C@H](O)CC2)[C@H](c2cccc(Cl)c2F)[C@]12C(=O)Nc1cc(Cl)ccc12 (10 µM),-0.042,113% (inactive)
Cc1cc2c(C(N)=O)cccc2n1-c1nc2c(c(NCc3ccccc3)n1)COCC2 (10 µM),-0.0618,116% (inactive)
Cc1ccc2c(c1)[C@]13CCCC[C@@H]1[C@H](C2)N(C)CC3 [dimemorfan] (10 µM),0.368,92.5% (inactive)
N#CC(Cc1ccc(O)cc1)c1ccc(O)cc1 (stereo not drawn) [diarylpropionitrile] (10 µM),0.138,99% (inactive)
CO[C@H]1CC[C@@H](C(=O)c2ccc3nc4c(cc3c2)CCCO4)CC1 (10 µM),0.0672,104% (inactive)
CC[C@@H](C(N)=O)N1CCCC1=O [levetiracetam] (10 µM),0.0141,109% (inactive)
N[C@@H]1CN(c2c(F)cc3c(=O)c(C(=O)O)cn([C@@H]4C[C@@H]4F)c3c2Cl)CC12CC2 [sitafloxacin] (10 µM),-0.0334,106% (inactive)
O=C(O)/C=C\c1c[nH]cn1 [cis-Urocanic acid] (10 µM),0.143,104% (inactive)
CCC[C@@]1(CCc2ccccc2)CC(O)=C([C@H](CC)c2cccc(NS(=O)(=O)c3ccc(C(F)(F)F)cn3)c2)C(=O)O1 [tipranavir] (10 µM),0.183,94.5% (inactive)
CCC(=O)Nc1cccc(Oc2nc(Nc3ccc(N4CCN(C)CC4)cc3OC)ncc2Cl)c1 (10 µM),0.0191,114% (inactive)
C[C@]12CC[C@@H]3c4ccc(OS(=O)(=O)O)cc4CC[C@H]3[C@@H]1CCC2=O [estropipate] (10 µM),0.227,99% (inactive)

SMILES,morphology score [1],SARS-CoV-2 infection rate [2]
Nc1cc(C(F)(F)F)c(-c2nc(N3CCOCC3)nc(N3CCOCC3)n2)cn1 (10 µM),0.0308,114% (inactive)
Nc1nc(/C(=C/CC(=O)O)C(=O)N[C@@H]2C(=O)N3C(C(=O)O)=CCS[C@H]23)cs1 [ceftibuten] (10 µM),0.161,103% (inactive)
CCCC(=O)O[C@]1(C(=O)COC(C)=O)CC[C@H]2[C@@H]3C[C@H](F)C4=CC(=O)C=C[C@]4(C)[C@@]3(F)[C@@H](O)C[C@@]21C [difluprednate] (10 µM),0.215,100% (inactive)
"OCc1ccc(CO)o1 [2,5-furandimethanol] (10 µM)",0.0908,112% (inactive)
O=C(CN1CCN(C(=O)c2ccco2)CC1)Nc1cc(C(F)(F)F)ccc1Cl (10 µM),0.00654,103% (inactive)
CN1CCN(CCCN2c3ccccc3Sc3ccc(C(F)(F)F)cc32)CC1 [trifluoperazine] (0.833333 µM),0.156,96.5% (inactive)
C#C[C@]1(O)CC[C@H]2[C@@H]3CCC4=CC(=NO)CC[C@@H]4[C@H]3CC[C@@]21CC (mixture of isomers) [norelgestromin] (10 µM),-0.0918,108% (inactive)
O=C1CCc2cc(OCCCCc3nnnn3C3CCCCC3)ccc2N1 [cilostazol] (10 µM),-0.112,110% (inactive)
Cc1nc(C)c(C)nc1C [chuanxiongzine] (10 µM),-0.146,118% (inactive)
O=C(C(c1ccccc1)c1ccccc1)N1CCN(CC(O)COc2cccc3ncccc23)CC1 (stereo not drawn) [dofequidar] (10 µM),0.14,89.5% (inactive)
CC(C)Cn1cnc2c(N)nc3ccccc3c21 [imiquimod] (10 µM),0.0803,106% (inactive)
C=C1CC[C@H](O)C/C1=C/C=C1\CCC[C@]2(C)[C@@H]([C@H](C)/C=C/[C@H](C)C(C)C)CC[C@@H]12 [ergocalciferol] (10 µM),0.0614,93.5% (inactive)
CCCN(C/C=C/I)C1CCc2cccc(O)c2C1 (stereo not drawn) [8-hydroxy-PIPAT] (10 µM),-0.0478,106% (inactive)
CC(C(=O)O)c1ccc(C(=O)c2cccs2)cc1 (stereo not drawn) [suprofen] (10 µM),0.123,108% (inactive)
CCC(=O)O[C@]1(C(=O)CO)CC[C@H]2[C@@H]3CCC4=CC(=O)CC[C@]4(C)[C@H]3CC[C@@]21C (10 µM),0.188,102% (inactive)
O=C(c1ccc(OCCN2CCCCC2)cc1)c1c(-c2ccc(O)cc2)sc2cc(O)ccc12 [raloxifene] (0.833333 µM),0.0812,101% (inactive)
CCOc1ccc(C(=O)OCCN(CC)CC)cc1 [parethoxycaine] (10 µM),0.157,108% (inactive)
Fc1ccc(CN2CCC(Nc3ccc(C(F)(F)F)nn3)CC2)cc1F (10 µM),-0.198,110% (inactive)
CC[C@]1(O)C[C@@H]2CN(CCc3c([nH]c4ccccc34)[C@@](C(=O)OC)(c3cc4c(cc3OC)N(C)[C@H]3[C@@](O)(C(N)=O)[C@H](O)[C@]5(CC)C=CCN6CC[C@]43[C@@H]65)C2)C1 [vindesine] (10 µM),-0.107,103% (inactive)
CC[N+](CC)(CC(=O)Nc1c(C)cccc1C)Cc1ccccc1 [denatonium-benzoate] (10 µM),0.144,116% (inactive)
CN1CCN(c2ncc(-c3cc(Cl)cc(Cl)c3Cl)c(N)n2)CC1 [sipatrigine] (10 µM),0.204,82% (inactive)
CC[C@H](C)n1cc(C)c2c(C(=O)NCc3c(C)cc(C)[nH]c3=O)cc(-c3ccc(N4CCNCC4)nc3)cc21 (10 µM),-0.212,109% (inactive)
CN1CCC(OC(c2ccccc2)c2ccccc2)CC1 [diphenylpyraline] (10 µM),0.291,82.5% (inactive)
CCCc1ccc(C(=O)O)cc1 [4-propylbenzoic-acid] (10 µM),0.187,95% (inactive)
